Reference: PubChem BioAssay (NCATS)
Records with an inconclusive call do not appear. Entries that show only a call come without a potency. Active and inactive are the calls of the source. Unless noted, the call rests on the fitted dose curve; in most records, active means well fitted curve in the direction sought with a large enough effect; inconclusive means small, poorly fitted or top-dose-only effect, or another doubt; inactive means no such curve, though single readings can be large; an effect the other way counts as inactive or inconclusive.

Columns and labels:
[1] = Primary qHTS for inhibitors of La Crosse Virus (LACV) - induced cell death in SH-SY5Y cells (AID 1508616);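 further: top concentration of the series differs between compounds; higher means more rescue of cells from virus-induced death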
How it was run: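 Readout was luminescence from ATPLite 1step added after a 6-day LACV infection (0.01 MOI) of SH-SY5Y cells that had received pin-transferred compound 24 hr after seeding.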

[2] = target: Calcium and integrin-binding protein 1 (Homo sapiens) (UniProt Q99828); experiment: Primary qHTS for Identification of Calcium Integrin Binding Protein 1 (CIB1) Competitor (AID 1508620);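 further: GST tagged CIB1 binding a fluorescein labelled alphaIIb integrin peptide tracer; top concentration of the series differs between compounds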
How it was run: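 CIB1-GST (1 uM final) and compound incubated 15 min at room temperature before adding FITC-alphaIIb peptide tracer (100 nM final). Competition for binding read by fluorescence polarization (ex 480, em 540) after another 15 min at room temperature.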

[3] = Primary qHTS for small molecule stabilizers of the endoplasmic reticulum resident proteome: Secreted ER Calcium Modulated Protein (SERCaMP) assay (AID 1508630)
How it was run: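 GLuc-SERCaMP-expressing SH-SY5Y cells, pretreated 16 h with compound, are challenged with thapsigargin to empty ER calcium stores; after 4 h, coelenterazine is added directly to the medium and luminescence is imaged.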

[4] = A High-Content qHTS Against Drug Library for the Identification of Small Molecules that Inhibit DYT1 Early Onset Primary Dystonia-Associated Cell Pathology (AID 1645839; calls by dose curve)
How it was run: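 In this high-content image screen, delE TorsinA mislocalization in inducible Flp-In 293 cells is scored as %pathology, with cell count serving as the counterscreen. Compound exposure lasts 48 h under tetracycline induction in reduced-serum medium.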

[5] = target: Cytochrome P450 2D6 (Homo sapiens) (UniProt P10635); experiment: Cytochrome P450 family 2 subfamily D member 6 (CYP2D6) small molecule antagonists: luciferase biochemical (cell-free) qHTS assay (AID 1645840; active means well fitted curve in the direction sought with a large enough effect in the repeat runs; an effect the other way counts as inactive or inconclusive; further: nearly all actives have a fitted effect of over 55% in size; further: potency means the concentration at half of the fitted maximal effect)
How it was run: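 P450-Glo luminescent screen: recombinant CYP2D6 enzyme–proluciferin substrate mix preincubated with compound 10 min at room temperature, then NADPH regeneration added for 1 h at room temperature. Detection reagent added for 20 min; luciferin light read as relative luminescence units.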

[6] = target: Cytochrome P450 2C9 (Homo sapiens) (UniProt P11712); experiment: Cytochrome P450 family 2 subfamily C member 9 (CYP2C9) small molecule antagonists: luciferase biochemical (cell-free) qHTS assay (AID 1645842; active means well fitted curve in the direction sought with a large enough effect in the repeat runs; an effect the other way counts as inactive or inconclusive; further: nearly all actives have a fitted effect of over 55% in size)
How it was run: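 Luminescence, after 20 min with luciferin detection reagent, reflected CYP2C9 turnover during a 1 h NADPH-driven reaction at 37C. Enzyme-substrate mix contained 0.4% bovine serum albumin and was preincubated with compound 10 min at room temperature.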

[7] = Cytotoxicity counterscreen for inhibitors of SARS-CoV-2 cell entry (AID 1645845; calls by dose curve; further: nearly all actives have a fitted effect of over 50% in size)
How it was run: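 48 h compound treatment (after 1 h preincubation), HEK293-ACE2 cells, 37 C/5% CO2; ATP luminescence endpoint; normalized to cell wells and media blanks.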

[8] = Primary qHTS for inhibitors of nuclear receptor binding SET domain protein 2 (NSD2) in an isogenic RCH-ACV NSD2 p.E1099K mutant (9B) (AID 1645876); further: nearly all actives have a fitted effect of over 70% in size; further: potency means the concentration at half of the fitted maximal effect
[9] = Primary qHTS for inhibitors of nuclear receptor binding SET domain protein 2 (NSD2) in an RCH-ACV wild type WT cells (2C) (AID 1645877); further: nearly all actives have a fitted effect of over 70% in size; further: potency means the concentration at half of the fitted maximal effect
[10] = Primary qHTS to identify inhibitors of SARS-CoV-2 cell entry (AID 1645846; calls by dose curve; further: nearly all actives have a fitted effect of over 45% in size); conditions: activity change, negative = inhibition: at 57.1 µM (top of the series) unless noted
How it was run: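 HEK293-ACE2 (Expi293F, stable hACE2), 1500 cells/well, o/n 37C; cpd 23 nL pin, 1 h; MLV-PP w/ SARS-CoV-2-S (Wuhan-Hu-1, Δ19 C-term); 48 h 37C; Bright-Glo luminescence; normalized vs S-PP and bald PP.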

Cytochrome P450 2C9 (Homo sapiens), sequence (P11712 whole entry, looked up): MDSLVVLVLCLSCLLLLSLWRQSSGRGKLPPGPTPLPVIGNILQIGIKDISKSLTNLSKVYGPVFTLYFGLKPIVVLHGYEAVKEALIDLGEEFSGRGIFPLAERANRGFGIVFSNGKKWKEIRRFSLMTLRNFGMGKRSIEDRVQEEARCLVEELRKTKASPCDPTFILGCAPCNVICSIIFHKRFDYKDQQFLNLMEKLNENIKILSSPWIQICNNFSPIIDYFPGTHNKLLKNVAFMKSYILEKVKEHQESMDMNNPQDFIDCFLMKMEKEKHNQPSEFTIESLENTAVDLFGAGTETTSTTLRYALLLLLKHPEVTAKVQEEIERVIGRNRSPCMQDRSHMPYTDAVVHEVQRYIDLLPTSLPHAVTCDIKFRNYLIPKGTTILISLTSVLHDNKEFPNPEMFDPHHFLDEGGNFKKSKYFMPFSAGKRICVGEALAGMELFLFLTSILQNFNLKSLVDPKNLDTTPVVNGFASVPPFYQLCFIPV
Calcium and integrin-binding protein 1 (Homo sapiens), sequence (Q99828 whole entry, looked up): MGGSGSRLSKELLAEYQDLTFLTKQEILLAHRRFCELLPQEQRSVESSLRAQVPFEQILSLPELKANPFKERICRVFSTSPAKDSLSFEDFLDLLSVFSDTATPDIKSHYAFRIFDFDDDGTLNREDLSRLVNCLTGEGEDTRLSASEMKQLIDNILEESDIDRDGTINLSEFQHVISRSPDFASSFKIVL
Cytochrome P450 2D6 (Homo sapiens), sequence (P10635 whole entry, looked up): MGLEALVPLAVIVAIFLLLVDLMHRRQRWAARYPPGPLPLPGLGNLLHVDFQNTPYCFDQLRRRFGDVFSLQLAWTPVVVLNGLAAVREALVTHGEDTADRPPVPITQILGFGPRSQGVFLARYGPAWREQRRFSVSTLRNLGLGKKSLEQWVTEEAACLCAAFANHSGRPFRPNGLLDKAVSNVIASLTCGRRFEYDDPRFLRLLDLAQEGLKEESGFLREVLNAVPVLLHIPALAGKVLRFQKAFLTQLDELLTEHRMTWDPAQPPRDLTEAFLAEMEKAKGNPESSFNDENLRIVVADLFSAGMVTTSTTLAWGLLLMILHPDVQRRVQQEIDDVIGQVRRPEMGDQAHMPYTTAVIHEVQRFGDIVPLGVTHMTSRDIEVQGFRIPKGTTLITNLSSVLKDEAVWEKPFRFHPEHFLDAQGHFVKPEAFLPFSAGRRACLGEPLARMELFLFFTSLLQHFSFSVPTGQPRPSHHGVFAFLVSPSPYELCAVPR

SMILES	outcome [1]	Potency [2]	outcome [3]	outcome [4]	Potency [5]	Potency [6]	Potency [7]	Potency [8]	Potency [9]	Potency [10]
C#C[C@]1(O)CC[C@H]2[C@@H]3CCC4=CC(=O)CCC4=C3C=C[C@@]21CC	inactive	inactive	inactive	inactive	0.977 µM (active)	inactive	inactive	inactive	inactive	
C[C@]12Cc3nonc3C[C@@H]1CC[C@@H]1[C@@H]2CC[C@@]2(C)[C@H]1CC[C@]2(C)O	inactive	inactive	inactive	inactive	inactive			21.1 µM (active)	21.1 µM (active)	
COc1cc(CC(C)N)cc2c1OCO2 (stereo unspecified)	inactive	inactive	inactive	inactive		inactive				
COc1cc(C[C@@H](C)N)c(OC)cc1C	inactive	inactive	inactive	inactive	38.1 µM (active)	inactive		inactive		
CCS(=O)(=O)C(C)(C)S(=O)(=O)CC	inactive	inactive	inactive	inactive	inactive	inactive		inactive	inactive	
CC[C@H]1C[C@H]2[C@@H]3CCC4=CC(=O)CC[C@@H]4[C@H]3CC[C@]2(C)[C@H]1O	inactive	inactive	inactive	inactive	inactive		inactive			inactive
C1CN2CCC1CC2	inactive	inactive	inactive	inactive	inactive	inactive		inactive	inactive	
COc1ccc2c(C(=O)c3ccc(Cl)cc3)c(C)n(CC(=O)O)c2c1	inactive	inactive	inactive	inactive	inactive			inactive	inactive	
CN1C(=O)CN=C(c2ccccc2)c2cc([N+](=O)[O-])ccc21	inactive	inactive	inactive	inactive	inactive	inactive		inactive	inactive	
